aSyn UTR act = Activators working through SNCA 5'UTR binding (MLPCN). AID 1814. activity score, % (tested at 7.5 µM), hits read low. alpha-synuclein 5'UTR reporter, activators screen. 300,000 compounds, 7.1% hits; in the data active = activity score below about -60%
Numbers without * were called inactive. These entries were drawn from the full list.

SMILES | aSyn UTR act
O=C(c1cc2ccccc2o1)c1nc2c(n1O)CCCCC2 | -72.6*
COc1cccc(C(=O)Nc2ccccc2)c1 | -122.5*
CCOc1ccc(-c2c(=O)n(OCc3nc4ccccc4[nH]3)c3ccccc3[n+]2[O-])cc1 | -111.9*
C/C(=C\c1ccccc1)C(=O)Nc1cc(C)on1 | -161.0*
O=C(/C=C/c1cc2ccccc2o1)c1ccccc1O | -161.2*
Cc1ccc(C(=O)NC(=S)NCC2CCCO2)cc1Br (configuration not stated) | -154.6*
CSc1ccccc1NC(=O)c1cc(-c2ccc3c(c2)OCO3)on1 | -128.0*
Cc1occc1-c1nnc(SCC(=O)Nc2nc(C(C)(C)C)cs2)o1 | -111.0*
O=C(Nc1cccc(NC(=O)c2ccccc2Cl)c1)c1ccc([N+](=O)[O-])o1 | 85.8
COc1cccc(/C=N/NC(=O)c2c(-c3ccccc3)noc2C)c1O | 58.2
Cc1cccc(-c2nc(C#N)c(N3CCCCCC3)o2)c1 | -68.3*
CC(=O)n1cc(N(C(=O)CCl)c2ccc(Cl)cc2)c2ccccc21 | 102.8
COc1ccccc1NC(=O)Nc1ccc(N2CCOCC2)cc1 | -134.2*
Brc1ccc(N=Nc2ccc3ccccc3n2)cc1 | 94.5
O=C(/C=C/Nc1cccc([N+](=O)[O-])c1)c1ccco1 | -282.7*
Cc1ccc(NNc2c(C)nc3ccccc3nc2=O)cc1 | -111.8*
Cc1ccc(NC(=O)c2cc(=O)c3ccccc3o2)c(C)c1 | -95.9*
Cc1nn(-c2nnc(NCc3ccccc3)nn2)c(C)c1Br | -85.1*
Cc1ccc(NC(=O)c2cccs2)cc1[N+](=O)[O-] | -93.8*
COC(=O)c1ccc(C2N=C(c3cccs3)CC(c3ccccc3O)N2)cc1 (configuration not stated) | -97.7*
Cn1c2ccccc2c(=O)c2cc(C#Cc3ccsc3)ccc21 | -187.3*
CC(=O)/C=C/c1ccccc1Oc1c(F)c(F)nc(F)c1F | -93.7*
COC(=O)c1ccc(NC(=O)c2ccccc2SC)cc1 | -66.8*
CCCCC(=O)Nc1cccc(-c2cn3ccsc3n2)c1 | -78.3*
Cc1c(C(=O)NCCC2=CCCCC2)cccc1[N+](=O)[O-] | -89.7*
SMILES | aSyn UTR act
Fc1ccccc1-c1nc(-c2ccc(Br)o2)no1 | -73.8*
FC(F)(F)c1ccc(NCc2ccccn2)nc1 | -166.6*
CC(=O)c1ccc(NC(=O)c2cnn3ccccc23)cc1 | 78.9
O=C(Cc1ccccc1)Nc1ccc(-c2nnc(-c3ccco3)o2)cc1 | -76.9*
COc1ccc(C(=O)N2CCc3ccc(NC(=O)c4ccccn4)cc3C2)cc1F | -101.2*
CCOc1ccc2oc(C(=O)NC(C)(C)CC)c(C)c2c1 | -117.5*
Cc1csc(NC(=S)NC(=O)c2ccccc2)n1 | -178.7*
CCN(CC)c1ccc(Nc2cc3n(c(=O)n2)CCc2cc(OC)c(OC)cc2-3)cc1 | 74.2
CCN1CCc2c(sc(NC(=O)C3COc4ccccc4O3)c2C(N)=O)C1 (configuration not stated) | -96.2*
O=C(Nc1nc(-c2ccc3c(c2)OCCO3)cs1)c1ccco1 | -76.5*
Cc1ccc(-c2nc3ccccc3s2)cc1S(=O)(=O)N1CCOCC1 | -66.0*
O=[N+]([O-])c1ccccc1/C=N/Nc1nccnc1Cl | -184.4*
O=C(NC1CCCC1)C(c1ccncc1)N(Cc1ccco1)C(=O)c1ccc(-c2ccccc2)[nH]1 (configuration not stated) | -67.8*
Cn1c(SCC(=O)NCC2CCCO2)ncc(C(=O)Nc2ccc(Cl)cc2)c1=O (configuration not stated) | -71.8*
Cc1ccnc2nc(C(=O)Nc3ccc(N4CCOCC4)cc3)nn12 | -73.0*
Cc1nc2ccc(NC(=O)c3ccco3)cc2s1 | -90.2*
N#C/C(=C(/O)CN1CCCCC1)c1nc(-c2ccc(Cl)cc2)cs1 | -110.0*
CCOC(=O)CCn1nc(-c2ccc(Cl)cc2)cc1N | -128.8*
CCC(SC1=Nc2ccccc2C2=NC(CC(C)C)C(=O)N12)C(=O)Nc1ccc2c(c1)OCO2 (configuration not stated) | -64.0*
CCN1CCN(c2cc(C)c3cc(NC(=O)c4cccs4)ccc3n2)CC1 | -109.0*
Cc1ccc(N=Nc2c(C)[nH]n(C(N)=S)c2=O)cc1C | -258.0*
Cc1ccc(NC(=O)c2ccccc2Cl)c(Cl)c1 | -83.3*
O=C(CSCC(=O)N1CCCCC1)Nc1nc(-c2ccc(Cl)s2)cs1 | -118.1*
Cc1cc(C(=O)N/N=C/c2c(C)nn(-c3ccccc3)c2C)c(C)o1 | -69.2*
O=C1/C(=C/Nc2cccc([N+](=O)[O-])c2)CCc2ccccc21 | -186.3*
SMILES | aSyn UTR act
C/C(=N/N=C/c1ccccc1O)c1ccccc1O | -240.0*
COc1ccc([N+](=O)[O-])cc1Nc1c2ccccc2nc2ccccc12 | 76.5
Oc1ccc(/C=N/Nc2ccnc3cc(Cl)ccc23)cc1O | -78.5*
CSc1ccc(/C=C/C(=O)NC(=O)c2ccccc2O)cc1 | -118.7*
Cc1cc(C(=O)Nc2nnc(C3CCCCC3)s2)cs1 | -136.4*
CC(=O)c1ccc(Nc2nc(C)cc(C)n2)cc1 | -126.4*
Cc1nc2ccccc2nc(=O)c1NNc1ccccc1 | -240.8*
O=C(NCc1cccs1)c1cc(-c2ccc(O)cc2)on1 | -157.2*
Cc1ccc(S(=O)(=O)Nc2ccc(NC(=O)Nc3ccc(F)cc3F)cc2)cc1 | 78.5
Nc1cc(C(=O)OCC(=O)N2CCCC2)ccc1Cl | -61.5*
C/C(=N\Nc1nccnc1Cl)c1ccc(O)c(C)c1 | -180.5*
Cn1c(C(=O)NCc2cccs2)cc2oc3ccccc3c21 | -261.5*
CC(=O)c1cc(NC(=O)c2ccc(C)cc2)c(=O)oc1/C=C/N(C)C | -78.2*
O=C(Nc1ccc(O)cc1)c1ccc(C(=O)c2ccccc2)o1 | -120.4*
O=C(NC(=S)Nc1ccc2cn[nH]c2c1)c1ccccc1 | -173.1*
O=c1sc(Nc2ccccc2)nc2ccsc12 | -111.4*
COc1ccc(-c2ccc(-c3noc(C(C)C)n3)c(OC)n2)cc1 | -96.3*
C/C(CC(=O)Nc1ccc(OCc2ccccc2)cc1)=N\NC(=O)C(=O)Nc1ccc(C)c(Cl)c1 | -69.3*
Cc1cccc(/C=C2\Oc3cc(OS(C)(=O)=O)ccc3C2=O)c1 | -63.8*
N/C(=N\OC(=O)c1cccnc1)c1ccccc1Cl | -68.9*
Cc1cccn2c(=O)c3cc(C(=O)NC4CCCC4)n(C)c3nc12 | -93.5*
COc1ccccc1-c1nnc2sc(-c3ccc(N(C)C)cc3)nn12 | 98.6
Cn1nccc1C(=O)NC(=S)Nc1sc2c(c1C#N)CCCCC2 | -148.3*
Cc1ccc(/C=C/C(=O)c2ccc(O)cc2)cc1 | -309.3*
COc1ccc(-c2csc(-c3cccs3)n2)c(OC)c1 | -125.9*
SMILES | aSyn UTR act
CNc1nc(-c2ccccc2)[n+](-c2ccc(C)cc2)s1 | -115.6*
O=C(Nc1ccccc1)c1cc2ccccc2o1 | -112.1*
COc1ccc(C(=O)O/N=C(\N)c2ccc(Cl)cc2)cc1 | -195.8*
CC(=O)c1ccc(Nc2ccc(-c3ccccc3C)nn2)cc1 | -147.7*
COc1ccc(-n2nc([N+](=O)[O-])c(=NCCC3=CCCCC3)n2O)cc1 | -81.8*
O=C(Nc1ccc2c(c1)ncn2C1CCCCC1)c1ccco1 | -116.7*
Cc1ccc(Nc2nnc(SCC(=O)Nc3cccnc3Cl)s2)cc1C | -108.9*
CCC(C)c1ccc(NC(=O)c2cccs2)cc1 (configuration not stated) | -71.0*
COc1ccc(N)cc1-n1c(C)ccc1C | -117.9*
O=C(N/N=C1\CCCc2ccccc21)c1ccccc1Cl | -132.5*
COc1ccc(-c2noc(CCC(=O)Nc3cc(Cl)c(OC)cc3OC)n2)cc1 | -64.8*
Cc1ccc(C)c(CNC(=O)Nc2ccccc2)c1 | -146.6*
Cc1[nH]c2ccccc2c1C(=O)/C=C/c1ccccc1Cl | -452.8*
